# Assay results taken from PubChem BioAssay (NCI).
# Compounds without any hit were thinned out: in the full panel of roughly 83,000, 20% have a hit.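 96-well plates, one dose, 48 hours. Percent growth reported; active if below 10.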 Unmarked numbers belong to inactive results. Activity calls are given as the source filed them.
# How the values were obtained:
# Experiment in all cases: NCI-60 one-dose screen, 48 h (100 = growth as untreated, 0 = no growth, -100 = all killed)
# NCI-H226 lung = settings: 10 µM
# HOP-62 NSCLC = settings: 10 µM unless noted
# NCI-H460 lung = settings: 10 µM unless noted
# HOP-92 NSCLC = settings: 10 µM unless noted
# NCI-H522 lung = settings: 10 µM
# A549/ATCC NSCLC = settings: 10 µM unless noted
# 786-0 renal = settings: 10 µM unless noted
# COLO 205 colon = settings: 10 µM unless noted
# NCI-H322M lung = settings: 10 µM unless noted
Compound,growth (NCI-H226 lung),growth (HOP-62 NSCLC),growth (NCI-H460 lung),growth (HOP-92 NSCLC),growth (NCI-H522 lung),growth (A549/ATCC NSCLC),growth (786-0 renal),growth (COLO 205 colon),growth (NCI-H322M lung) [%]
CC1(C)N=C(N)N=C(N)N1c1cccc(OCCOc2cccc([N+](=O)[O-])c2)c1,98.2%,93%,19%,86.4%,7.73% (active),20.4%,81.7%,35%,–
CCCCC/C=C\C/C=C/CCCCCCCCNC(=O)Nc1ccc([N+](=O)[O-])cc1,93.5%,–,84.4%,-1.17% (active),41.5%,97%,102%,95%,120
CN1CCn2c(c(Sc3ccc(C(=O)NO)cc3)c3ccccc32)C1=O,-8.32% (active),21.3%,20.4%,–,-97.3% (active),62%,39.8%,1.64% (active),53
COc1cc(C2C3=C(COC3=O)N(CCO)c3cc4c(cc32)OCO4)cc(OC)c1O (stereo unspecified),61.7%,41.7%,–,66%,-40.7% (active),52.1%,20%,7.23% (active),52.5
Cc1ccc(S(=O)(=O)N(c2ccc(Cl)cc2)c2ccc(Br)cc2C(=O)O)cc1,97.7%,105%,107%,–,102%,105%,114%,116%,114
Cc1nc2cc(Nc3nc(Cl)nc(Nc4ccc(F)cc4)n3)ccc2n1Cc1ccccc1,80.5%,88.4%,88%,50.7%,-69.8% (active),86.7%,33%,109%,–
COc1ccc(NC(=O)COc2ccccc2)c(C(N)=O)c1,71.6%,20.3%,11.2%,–,6.28% (active),24.8%,35.2%,-12.1% (active),59.3
NC(=O)c1cc(I)ccc1NC(=O)COc1ccccc1,64.2%,21.7%,6.3% (active),–,0.734% (active),18.3%,33.7%,12.2%,48.3
COc1ccc(-n2ncc3c4nc(OC)c(S(=O)(=O)c5ccccc5)cc4ccc32)cc1,45.3%,47.5%,78.9%,26.7%,61.3%,71.3%,47.2%,96.6%,–
COc1ccc(-c2nc3sccn3c2/C=C/C(=O)c2cc(OC)c(OC)c(OC)c2)cc1OC,64.9%,36.9%,–,0.346% (active),15.3%,54.4%,27.7%,29.6%,57.9
CC(=O)N(CC(O)CO)c1c(I)c(C(=O)NCCO)c(I)c(C(=O)NCC(O)CO)c1I (stereo unspecified),98.7%,99.2%,–,–,97.8%,100%,91%,105%,93
CCOC(=O)c1cc2c(n(C)c1=O)-c1cnn(-c3ccc(OC)cc3)c1CC2,107%,108%,108%,104%,83.3%,98.2%,101%,109%,–
O=C1C2CC3C(CC2C(=O)[N]1[Sn]([c]1ccccc1)([c]1ccccc1)[c]1ccccc1)C1(Cl)C(Cl)=C(Cl)C3(Cl)C1(Cl)Cl (stereo unspecified),-43.5% (active),-92.1% (active),-81.6% (active),-96.1% (active),-94.2% (active),-97.2% (active),-86.2% (active),-86.7% (active),–
O=C(Nc1ccc(Cl)c(Cl)c1)NC(CO)(CO)CO,97.5%,88.1%,103%,79.9%,88.7%,97.4%,92.3%,106%,–
CON=C1C[C@]2(C[C@@H]3C[C@@H](C/C=C(\C)C[C@@H](C)/C=C/C=C4\CO[C@@H]5[C@H](O)C(C)=C[C@@H](C(=O)O3)[C@]45O)O2)O[C@H](/C(C)=C/C(C)C)[C@H]1C,–,76.5%,39.3%,24.8%,50.5%,48.7%,65.5%,59.1%,72.1
CC(C)(C)CC(C)(C)N(CSc1ccc(Cl)cc1)CSc1ccc(Cl)cc1,45.2%,83.4%,42.9%,23.3%,-4.63% (active),10.6%,41%,75.6%,–
Cc1nn(-c2ccccc2)c2nc3nc4c(c(N)c3c(-c3ccc(Cl)cc3)c12)CCCC4,83.4%,106%,97.4%,84.4%,90.6%,94.4%,86.9%,94.4%,–
CCCCCCCCCCCC(=O)[O][Sn]([CH2]CCC)([CH2]CCC)[CH2]CCC,-66% (active),-94.9% (active),–,-95.7% (active),-96% (active),–,-99.7% (active),-78.2% (active),–
COc1ccc(-c2c3c(N)c4c(nc3nc3c2c(C)nn3-c2ccccc2)CCCC4)cc1,86.9%,89.3%,73.8%,28.9%,60.6%,76.6%,70.8%,73.4%,–
CCCCCCCCCCCCCCNc1nc(CO)ncc1-c1ccc(C(F)(F)F)cc1,101%,92.9%,105%,89.6%,90.6%,98.9%,97.3%,108%,–
CCCC1=NNC(=O)C1,108%,99%,109%,90.7%,94%,95.9%,95.8%,99.3%,–
N#CCCN1CCN(CCC#N)C1=S,112%,108%,103%,–,–,97.4%,105%,105%,–
Brc1ccc(SCN(CSc2ccc(Br)cc2)Cc2ccccc2)cc1,76.6%,120%,63.1%,59.7%,73%,45.8%,60.8%,108%,–
COc1ccc(OC)c2ncccc12,95.8%,90.2%,108%,72.2%,84%,108%,102%,106%,–
COc1ccc(/C=C(\C#N)c2ccc(OC)cc2)cc1,82.7%,67.1%,50.9%,–,–,54.3%,90.1%,78.7%,–
COc1ccc(-n2ncc3c2ccc2cc(S(=O)(=O)c4ccccc4)c(=O)n(C)c23)cc1,52.6%,72.5%,88.8%,37.2%,33.2%,86.8%,82.3%,108%,–
